High-throughput results as filed in PubChem.
hgDAF12 agonist: agonists of H. glycines DAF-12 nuclear receptor; HEK293 GAL4-hgDAF12 UAS-luciferase reporter, agonist luminescence; normalized to butyrate control; activation, % at 6.8 µM; 370,000 tested, 1.8% active; AID 687014;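 active = activation above a cutoff set at the mean of all screened compounds plus 3 SD, cut at about 10% in these data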;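 also: 0% = DMSO wells and 100% = sodium butyrate wells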
hcDAF12 agonist: activators of H. contortus DAF-12 nuclear receptor; HEK293 hcDAF-12 lit1-tk-luc reporter, luminescence; 0% DMSO, 100% Δ7-dafachronic acid; activation, % at 6.8 µM; 370,000 tested, 1.4% active;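 active = activation above the mean of all tested compounds plus 3 SD, cut at about 5.5% in these data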;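 also: 100% = response to 3 µM Δ7-dafachronic acid high control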
DAX1 inh-1: blocks DAX1 repression of SF-1 activated StAR promoter | HEK293T StAR-luciferase reporter, SF-1/DAX-1 repression relief | inhibition, % at 6.8 µM | 370,000 tested, 1.1% active | AID 652010;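 active = inhibition above the mean over all tested compounds plus 3 SD, cut at about 3.6% in these data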;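 also: 0% = DAX-1 cells with DMSO and 100% = cells lacking DAX-1 with DMSO; higher inhibition means more luminescence from relief of DAX-1 repression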
ssDAF-12 act: activates DAF-12 receptor from parasite S. stercoralis. HEK293 ssDAF-12/GRIP1 lit1-tk-luc reporter, luminescence; % of 3 µM dafachronic acid response. activation, % at 6.8 µM. 370,000 tested, 1% active. AID 652126;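 active = activation above the mean over all tested compounds plus 3 SD, cut at about 0.9% in these data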;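 also: 0% = DMSO-only wells and 100% = 3 µM delta7-dafachronic acid wells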
DAX1 inh-2: inhibitors of human orphan nuclear receptor DAX1 (NR0B1); P51843; HEK293 Gal4-DAX1 luciferase reporter, luminescence; inhibition, % at 6.75 µM; 340,000 tested, 0.99% active;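 active = inhibition above the mean over all tested compounds plus 3 SD, cut at about 4.2% in these data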;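 also: 0% = DAX1-transfected cells with DMSO and 100% = empty-vector control cells with DMSO; inhibition shows as a rise in luminescence from relieved DAX1 repression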
Target sequence (P51843 207-470 limits assumed): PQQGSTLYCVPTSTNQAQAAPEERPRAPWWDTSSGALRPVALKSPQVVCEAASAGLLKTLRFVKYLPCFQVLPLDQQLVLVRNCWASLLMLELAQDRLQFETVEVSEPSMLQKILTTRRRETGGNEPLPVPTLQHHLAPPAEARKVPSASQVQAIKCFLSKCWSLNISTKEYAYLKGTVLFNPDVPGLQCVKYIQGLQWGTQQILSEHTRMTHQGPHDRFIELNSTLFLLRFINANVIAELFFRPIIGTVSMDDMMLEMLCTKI
The depositor's hits bear a star; x = not tested or not shown; ! = repeats disagree. Hits are enriched below; roughly 4.1% of the tested compounds scored in any of these assays.

SMILES	hgDAF12 agonist	hcDAF12 agonist	DAX1 inh-1	ssDAF-12 act	DAX1 inh-2
CCC1CCCCN1CC(=O)c1c(C)[nH]c2cc(C)ccc12 (stereo not given)	0	5.8*	0	-1	4
CCCCCC(=O)N1C[C@@H](O)[C@H](n2cc(C3CC3)nn2)C[C@@H]1c1ccc(Cl)cc1	-1	0	0	-1	4.6*
O=S(=O)(O)c1cc2oc(-c3ccccc3)nc2c2ccccc12	2	5.8*	0	0	0
CC1(C)CC(=O)N(CC(=O)N2CCN(c3cccc(C(F)(F)F)c3)CC2)c2ccccc2S1(=O)=O	-2	-2	-1	-2	x
Clc1cncc(Cl)c1N/N=C/c1ccccc1	2	1	0	-1	3
CCSc1ncnc2c1oc1ccccc12	-1	-2	0	-1	1
COc1cc(CNCCCCO)ccc1OCc1ccccc1F	11*	1	1	-1	0
COC(=O)c1ccccc1NC(=O)c1cnc2sccn2c1=O	1	0	1	-1	0
O=C(Cn1nnc(N2CCCCC2)n1)NN=Cc1ccccc1O	-4	1	1	-2	x
Cc1nc2ccc(S(=O)(=O)NCC(=O)NCc3ccc(F)cc3)cc2s1	-4	0	0	-1	x
COc1ccc(-c2ccc(SCC(=O)NC3CCCC3)nn2)cc1	2	1	0	-1	4.4*
Cc1ccc2c(C)c(C(=O)N3CCN(Cc4ccc5c(c4)OCO5)CC3)oc2c1C	10	5.8*	2	0	0
Cc1cccc(C(=O)Nc2ccccc2C(=O)Nc2ccc(C(=O)O)cc2)c1	0	0	0	-1	6.6*
O=C(CCc1nnc(-c2ccc3c(c2)OCO3)o1)N1CCC(c2ccc(F)cc2)C1 (stereo not given)	8	1	1	1	5.0*
O=C(NCc1cccs1)c1cccc2c(-c3ccc(F)c(F)c3)coc12	-3	1	0	3.5*	x
CC(=O)c1cccc(NC(=S)NC(=O)c2cncc(Br)c2)c1	5	1	0	0	2
O=[N+]([O-])c1ccc(NN=Cc2ccc(O)cc2)nc1	13*	4	2	-1	6.0*
O=C(Nc1ccc2[nH]ncc2c1)c1cccc(F)c1	8	0	1	0	2
COc1ccc(CSc2nnc(SCC(=O)Nc3ccccc3-c3ccccc3)s2)cc1	-2	-4	-2	-2	x
COc1cccc(CSc2nnc(-c3ccco3)n2C)c1	1	1	0	-1	5.2*
CC(C)C(=O)Nc1nnc(COc2ccc(Cl)cc2)s1	-1	0	0	-1	3
c1ccc(-c2ccc3ncccc3n2)cc1	8	2	3.7*	0	x
Nc1ccc2nc(-c3ccccc3)cnc2c1	7	5	1	0	3
CCOc1ccc(N=C(C)C2=C(O)c3ccccc3C2=O)cc1	10	2	1	0	3
CCc1c(C)nc(SCC(N)=O)c(C#N)c1C	1	-2	0	-1	0
SMILES	hgDAF12 agonist	hcDAF12 agonist	DAX1 inh-1	ssDAF-12 act	DAX1 inh-2
CCOC(=O)CNC(=O)c1c2c(nc3ccccc13)CCCC2	-2	1	1	1.0*	0
COc1cc(-n2c(C)nc3cc(C(=O)N4CCN(C(C)=O)CC4)ccc32)cc(OC)c1OC	-2	-2	0	-1	x
COc1ccc2c(c1)CNC2CS(=O)(=O)NCCc1ccccc1 (stereo not given)	-1	3	-1	-1	x
O=C(NNC(=O)c1ccncc1)NC1CCCCC1	1	-1	0	-2	4.8*
CCCCCCCCN1CCS(=O)(=O)N(Cc2ccccc2)C(C(=O)OC)C1 (stereo not given)	-1	-2	-1	-1	x
O=C(Nc1ccc(CN2CCOCC2)cc1)c1ccc(F)cc1	6	3	1	0	2
O=C(Nc1ccc(F)cc1)C(c1ccccc1)N1CCN(C(=O)c2ccco2)CC1 (stereo not given)	-1	-2	0	-1	4.7*
